Screening data (PubChem BioAssay)
HTT aggregate: mutant huntingtin aggregation inhibition. AID 1688. 220,000 tested, 1.1% active. PC12 HttQ103-GFP aggregates, Acumen cytometry, 40 h. Potency, µM (highest dose often 46.1 µM), for the others: at the highest dose activity change, negative = inhibition, usual class: inhibitors; further: on the % scale 0 is the no-effect control and ±100 the full control effect; nearly all actives have a fitted effect of over 60% in size
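Using laser scanning cytometry, GFP-positive aggregates were counted after lysis of PC12 cells induced with 100 nM tebufenozide to express HTT exon 1 Q103–GFP. Compounds were tested in titration.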
HTT cytoprotect: Huntington cell model cytoprotection by ATP luminescence. PC12 HTT-Q103 induced, cytoprotection, ATP luminescence, 40 h. Potency, µM (doses to about 56.4 µM), inactives show cytoprotection (ATP increase), actives largely listed as activators. 230,000 tested, 0.14% active. AID 1471; further: % of control where 0% means no effect; nearly all actives have a fitted effect of over 45% in size
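Cells were plated at 1500 per well in phenol red-free DMEM with 5% equine and 5% calf serum. Tebufenozide (100 nM final) and compounds were added, then ATPlite reagent, and luminescence was read.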
HPGD inh: inhibitors of human 15-hydroxyprostaglandin dehydrogenase (HPGD); P15428; purified HPGD, NADH fluorescence kinetic, PGE2 substrate; Potency, µM, for the others: top-dose activity change, negative = inhibition, actives largely listed as inhibitors; 150,000 tested, 4.3% active; active means well fitted inhibition curve with a large enough effect, not every such curve was filed as active; inconclusive means small, poorly fitted or top-dose-only effect, or another doubt; inactive means no such curve, though single readings can be large or run the other way; further: on the % scale 0 is the no-effect control and ±100 the full control effect
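20 nM HPGD preincubated 15 min at room temperature with compound in 50 mM Tris-HCl pH 8, 0.01% Tween 20. Started with 1 mM NAD+ and 30 uM prostaglandin E2; NADH fluorescence (360/450 nm) read 5 times over 30-s intervals, last minus first.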
ALDH1A1 inh: blocks purified human ALDH1A1 activity. P00352. Purified ALDH1A1, NADH fluorescence, propionaldehyde substrate. Potency, µM (titrated, usually from 75.3 µM), without a hit: at the top dose activity, negative = inhibition, hits mostly inhibitors. 220,000 tested, 7.3% active; active means well fitted inhibition curve with a large enough effect, not every such curve was filed as active; inconclusive means small, poorly fitted or top-dose-only effect, or another doubt; inactive means no such curve, though single readings can be large or run the other way;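 further: plate controls were no enzyme wells and a reference inhibitor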
Target sequence (P00352 whole entry, looked up): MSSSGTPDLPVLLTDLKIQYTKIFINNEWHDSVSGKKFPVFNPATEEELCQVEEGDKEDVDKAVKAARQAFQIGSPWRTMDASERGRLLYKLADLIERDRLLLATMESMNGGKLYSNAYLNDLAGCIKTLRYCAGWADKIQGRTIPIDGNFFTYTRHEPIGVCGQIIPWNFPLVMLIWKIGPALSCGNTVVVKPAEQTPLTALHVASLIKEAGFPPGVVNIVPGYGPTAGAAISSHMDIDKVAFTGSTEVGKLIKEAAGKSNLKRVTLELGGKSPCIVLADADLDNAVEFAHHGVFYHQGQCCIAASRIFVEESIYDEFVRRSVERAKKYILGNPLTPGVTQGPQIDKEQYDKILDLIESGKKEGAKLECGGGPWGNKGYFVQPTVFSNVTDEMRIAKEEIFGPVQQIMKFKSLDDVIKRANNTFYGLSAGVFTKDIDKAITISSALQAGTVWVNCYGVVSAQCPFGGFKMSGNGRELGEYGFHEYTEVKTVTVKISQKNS
LMNA splice mod: changes lamin A minigene splicing in HeLa cells | HeLa LMNA splicing GFP/RFP minigene ratio, 48 h | Potency, µM (series often up to 46.1 µM), for inactives: at the highest dose ratio change, negative = inhibition, usual class: inhibitors | 200,000 tested, 0.01% active; active means well fitted inhibition curve with a large enough effect in the signal ratio, with a control signal flat, not every such curve was filed as active; inconclusive means small, poorly fitted or top-dose-only effect, or effect the other way, or a change in a side signal; the % refers to the signal ratio; further: on the % scale 0 is the no-effect control and ±100 the full control effect
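S3 HeLa stable clones carrying a lamin A-EGFP splicing minigene plus DsRed2 were seeded at 600 cells/well in Opti-MEM with 2% FBS, pin-dosed and incubated 48 h at 37°C. Acumen cytometry (488 nm) gave the GFP/RFP total-intensity ratio.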
Luc counter: counter-screen: inhibitors of Kinase-Glo firefly luciferase. Q27757. Kinase-Glo luciferase, ATP luminescence, 8 min. Potency, µM (titrated, usually from 38.3 µM), for the others: at the highest dose activity change, negative = inhibition, actives largely listed as inhibitors. 200,000 tested, 0.28% active; further: on the % scale 0 is the no-effect control and ±100 the full control effect; nearly all actives have a fitted effect of over 60% in size
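Compounds were added to a substrate mix at pH 7.2 (50 mM imidazole, 10 uM ATP, within the enzyme's linear range), followed by Kinase-Glo detection reagent; luminescence was measured after 8 minutes at ambient temperature.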
Numbers without * were called inactive; [ ] = another dose, or the depositor's remark. Hits are enriched below; roughly 9% of the tested compounds scored in any of these assays. Unless noted, the call rests on the fitted dose curve; in most records, active means well fitted curve in the direction sought with a large enough effect; inconclusive means small, poorly fitted or top-dose-only effect, or another doubt; inactive means no such curve, though single readings can be large; an effect the other way counts as inactive or inconclusive. Potency means the concentration at half of the fitted maximal effect.

For O=C(NCC1CCCO1)c1ccccc1-c1nc(-c2ccc(Cl)cc2)no1 (centres undefined) the results were HTT aggregate -13%, HTT cytoprotect -4%[10 µM], HPGD inh 0%, ALDH1A1 inh -5%, LMNA splice mod -13% and Luc counter 2%.
`O=C(O)C(Cc1ccccc1)N1CCS(=O)(=O)CC1` (centres undefined) gave HTT aggregate 5%, HTT cytoprotect 2µM*, ALDH1A1 inh 2%, LMNA splice mod inconclusive and Luc counter 0%.
For CCn1c(SCC(=O)OC2CCCCC2)nc2ccccc2c1=O the results were HTT aggregate 0.63µM*, HTT cytoprotect -3%[10 µM], HPGD inh -17%, ALDH1A1 inh inconclusive, LMNA splice mod -5% and Luc counter -1%.
For CCCN1C(=O)c2cc(C(=O)NC3CCCC3)ccc2C1O (centres undefined) the results were HTT aggregate -15%, HTT cytoprotect -17%, HPGD inh -14%, ALDH1A1 inh inconclusive, LMNA splice mod -2% and Luc counter 15%.
`Cc1cc(NO)c(C(C)C)cc1N=O` gave HTT aggregate 3.2µM*, HTT cytoprotect -74%[10 µM], HPGD inh -15%, ALDH1A1 inh -1%, LMNA splice mod inconclusive and Luc counter -4%.
O=C(O)c1ccc(NCc2nc3ccccc3n2CCOc2ccccc2Cl)cc1 was read as HTT aggregate -5%, ALDH1A1 inh 2% and Luc counter 0%.
Screening CCOc1ccccc1CNCCOC returned HTT aggregate -2%, HTT cytoprotect -13%, ALDH1A1 inh 2%, LMNA splice mod 0%[46 µM] and Luc counter 0%.
`Cc1cccc(NC(=O)N2CCC(c3nc4ccccc4o3)CC2)c1` gave HTT aggregate -5%, HTT cytoprotect 9%, HPGD inh -1%, ALDH1A1 inh -4%, LMNA splice mod inconclusive and Luc counter -1%.
For CCOC(=O)C1=C(C)OC(N)=C(C#N)C1c1cccc(C)c1 (centres undefined) the results were HTT aggregate 8%[9.22 µM], HTT cytoprotect 0%[10 µM], ALDH1A1 inh inconclusive and Luc counter -3%.
Screening O=C1NC(=O)[C@@H]2C3c4ccccc4C=CN3[C@H](C(=O)c3cccs3)[C@H]12 (some centres undefined) returned HTT aggregate -11%, HTT cytoprotect -24%, HPGD inh -24%, ALDH1A1 inh 25µM*, LMNA splice mod 4% and Luc counter 13%.
For Cc1cc[n+](CC(=O)c2cccs2)cc1 the results were HTT aggregate 2%, HTT cytoprotect -4%, HPGD inh -10%, ALDH1A1 inh 1%, LMNA splice mod 2% and Luc counter -4%.
`O=C(NC(=S)Nn1cnc2c(cnn2-c2ccccc2)c1=O)c1ccccc1` gave HTT aggregate inconclusive, HTT cytoprotect 13%[1.9 µM], HPGD inh -23%, ALDH1A1 inh 18µM*, LMNA splice mod -14% and Luc counter -1%.
For c1cc2c(cc1Nc1nc(-c3ccc4c(c3)OCO4)cs1)OCCO2 the results were HTT aggregate 5%, HTT cytoprotect -4%[10 µM], HPGD inh -17%, ALDH1A1 inh 18µM*, LMNA splice mod -11% and Luc counter -2%.
For O=C(CN1CCN(c2ccccc2)CC1)Nc1ccc2c(c1)OCCO2 the results were HTT aggregate 30%, HTT cytoprotect -12%[10 µM], ALDH1A1 inh 9%, LMNA splice mod 19%[46 µM] and Luc counter -1%.
Screening CCN(CC)C(=O)COC(=O)c1ccc(O)cc1 returned HTT aggregate 19%, HTT cytoprotect -2%, HPGD inh 6%, ALDH1A1 inh 5%, LMNA splice mod 4% and Luc counter -3%.
